Laboratory results published in PubChem BioAssay (NCATS).
The other results are listed elsewhere or left out. Inconclusive results are not listed. Active and inactive are the calls of the source. Calls come from the whole dose curve; as a rule, active = well fitted inhibition curve with a large enough effect; inconclusive = small, poorly fitted or top-dose-only effect; inactive = flat fitted curve, though single readings scatter.

Assay: qHTS Assay for Inhibitors of Fructose-1,6-bisphosphate Aldolase from Giardia Lamblia: Coupling assay counterscreen confirmation (AID 2795); note: nearly all actives have a fitted effect of over 55% in size
Conditions: GAPDH coupling enzyme counterscreen, biochemical; series mostly up to 57.5 µM
Source text: NIH Chemical Genomics Center [NCGC]
NIH Molecular Libraries Probe Production centers Network [MLPCN]
Assay Provider: Osnat Herzberg, University of Maryland
The objective of this project is to obtain compounds that inhibit Giardia lamblia growth. G. lamblia is a human pathogen which afflicts impoverished nations; it is the most common cause of outbreaks of diarrhea in the United States. During the course of our study of potential drug targets in Giardia, we have identified the Class II (Zn2+ functions in electrophilic catalysis) fructose-1,6-bisphosphate aldolase (FBPA) as an excellent candidate for drug targeting. FBPA is a key glycolytic pathway enzyme, essential for G. lamblia survival. The human FBPA belongs to the Class I aldolases, which have a different substrate binding site structure and a radically different catalytic mechanism (employing a lysine-Schiff base intermediate). Therefore, affinity-based or mechanism-based inhibitors of the Giardia FBPA are expected not to interfere with the catalytic function of the human FBPA.
A glyceraldehyde-3-phosphate dehydrogenase/triose phosphate isomerase/NAD/arsenate coupled assay was adapted to the 1536-well HTP format for use in the primary screen. This was done by coupling it to a diaphorase/resazurin/resorufin reaction that can be monitored by fluorescence (excitation, 544 nm; emission, 590 nm). Compounds identified in this screen will be further evaluated by coupling the glycerol-3-phosphate/triose phosphate isomerase/NADH assay to a phenazine methosulfate/tetranitroblue tetrazolium color reaction. False positives due to the dehydrogenases and diaphorase inhibition will be eliminated, and selectivity assay will triage inhibitors of mammalian triose phosphate isomerase and the Class I FBPA. G. lamblia FBPA inhibitors identified by the in vitro analyses will be examined for growth inhibition of Giardia trophozoites, and for cytotoxicity in human cells.
This assay specifically addresses whether activity observed in the primary screen (AID 2451) is related to inhibition of the coupling assay used, as opposed to inhibition of aldolase. Actives in this assay are considered inconclusive for activity against aldolase. Hits from the primary screen was run in this assay to confirm their inactivity against the coupling assay.
Step,Parameter,Value,Description
1,Coupling enzyme reagent,2 uL,glyceraldehyde-3-phosphate
2,Compound,23 nL,3.68 nM-57.5 uM final concentration
3,Time,10 min,RT Incubation
4,Substrate/detection Reagent,2 uL,Substrate + enzyme coupling system + AmpLite Red kit
5,Time,20 min,RT Incubation
6,Detector,525 nm/598 nm (Fluorescence),ViewLux Fluorescence Read (Read 1)
1,Medium-binding black solid-bottom Kalypsys plates. FRD or Kalypsys dispenser.
2,Compound Library (10 mM ,1:5 dilution). Pin-transferred for a [final] range of 3.68 nM-57.5 uM.
4,FRD or Kalypsys dispenser, 2 uL of reaction mixture. Bottle kept at 4C and covered in foil to protect from light.
6,ViewLux Protocol 1194; Excitation filter wheel A (525/20 Pol; BODIPY TMR FP), Emission filter wheel B (598/25 S; BODIPY TMR FP S).
Keywords: Fructose-bisphosphate aldolase, FBPA , Giardia lamblia , Giardia, HTS, Inhibitors

Row | Compound | outcome
1 | Cc1cccc(-c2nnc(SCC(=O)O)n2Cc2ccccc2)c1 | inactive
2 | O=C1CCCN1CCCNC(=S)Nc1ccc(F)c(Cl)c1 | inactive
3 | Cc1cc(C)nc(N/N=C/c2ccc([N+](=O)[O-])o2)n1 | inactive
4 | Cc1ccc(C(=O)Nc2nnc(C3=COCCO3)o2)cc1C | inactive
5 | Cc1nc2ccc(NC(=S)N3CCC(C)CC3)cc2nc1C | inactive
6 | Cc1cc(C)n(-c2ccc(Cl)c(C(=O)O)n2)n1 | inactive
7 | C=C(C)CNC(=S)N/N=C/c1ccccc1OCC(=O)O | inactive
8 | COC(=O)CC1=NN(c2nc(C)cc(C)n2)C(=O)C1 | inactive
9 | O=C(NC(=S)Nc1ncccn1)c1ccccc1Br | inactive
10 | Oc1ccc2ccccc2c1N=Nc1nccs1 | inactive
11 | C=CCc1cc(C)ccc1OCCCn1ccnc1 | inactive
12 | O=C(CN1C(=O)COc2ccccc21)Nc1ccc(F)cc1 | inactive
13 | O=c1nc(N/N=C/c2ccco2)cn[nH]1 | inactive
14 | O=C(CSc1cccc[n+]1[O-])c1ccc(-c2ccccc2)cc1 | inactive
15 | O=C(N/N=C/c1ccccn1)c1cccnc1 | inactive
16 | CCN(CC(=O)Nc1ccc(S(=O)(=O)N2CCCC2)cc1)CC(=O)Nc1cccc(OC)c1 | inactive
17 | COc1ccc(CN2CCN(Cc3ccc(OC)c(OC)c3OC)CC2)cc1 | inactive
18 | CC1CCCN(S(=O)(=O)c2ccc(C(=O)Nc3nnc(-c4ccncc4)o3)cc2)C1 (stereo not given) | inactive
19 | Cc1cnc(NC(=O)c2ccccn2)s1 | inactive
20 | C/C(=N\NC(N)=S)c1cccnc1 | inactive

Row | Compound | outcome
21 | Cn1nnc(NC(=S)NC(=O)c2ccccc2)n1 | inactive
22 | COc1ccc(C(=O)NC(=S)N2CCCCC2c2cccnc2)cc1OC (stereo not given) | inactive
23 | CN1C(=O)/C(=C\c2ccc(-c3ccccc3)o2)SC1=S | inactive
24 | Cc1nc(N2CCOCC2)sc1C(=O)NN | inactive
25 | Cc1ccc(S(=O)(=O)NNC(=S)NC(C)(C)C)cc1 | inactive
26 | CCc1ccc2c(c1)C1(NN=C(c3ccccc3)S1)C(=O)N2 (stereo not given) | inactive
27 | CNC(=S)N/N=C/c1ccc(N2CCOCC2)s1 | inactive
28 | CC(=O)NC1CCN(CC(=O)Nc2nccs2)CC1 | inactive
29 | Cc1ccc(OCCCCc2c(C)n[nH]c2C)cc1 | inactive
30 | O=[N+]([O-])c1cc([N+](=O)[O-])c2cccnc2c1O | inactive
31 | Cc1cc(C)c2c(=O)[nH]c(SCC(=O)Nc3ccc(Br)cc3)nc2n1 | inactive
32 | Cc1csc(NC(=O)CN2CCCCCC2)n1 | inactive
33 | CC(C)(c1ccccc1)c1ccc(OCCN2CCCC2)cc1 | inactive
34 | O=C(Nc1ccccc1Cl)O/N=C(/c1ccccc1)c1ccccn1 | inactive
35 | O=S(=O)(c1ccc(NC(=S)NN=C(C2CC2)C2CC2)cc1)N1CCOCC1 | inactive
36 | CCN(CC(=O)NC(=O)NCc1ccccc1)Cc1nc2ccccc2c(=O)[nH]1 | inactive
37 | Cc1cccc(C)c1OCCN1CCOCC1 | inactive
38 | CCS(=O)(=O)c1cc([N+](=O)[O-])c(Sc2ccccc2N)s1 | inactive
39 | O=C(Nc1nnc(-c2ccco2)o1)c1ccc(S(=O)(=O)N2CCOCC2)cc1 | inactive
40 | CN1CCCc2cc(C#N)c(=O)[nH]c21 | inactive
